Test results reported in ChEMBL document CHEMBL4888484, “Replenishing the malaria drug discovery pipeline: Screening and hit evaluation of the MMV Hit Generation Library 1 (HGL1) against asexual blood stage Plasmodium falciparum ,using a nano luciferase reporter read-out” (2022).
The whole screen tested about 150,000 compounds, of which about 540 (0.36%) showed an effect of 50% or more. Only a selection was taken, and strong results are over-represented in it overall.

What follows are molecules tested on Plasmodium falciparum (assay: Primary screen in NF54 nanoGlo assay, in single point, at 2uM, 72h; a lower Z score goes with more inhibition). Details: timepoint 72 hour.
Format: functional, Erythrocyte
`N#Cc1cccc(S(=O)(=O)N2CCCCCCC2)c1` was tested, and the “% Inhibition” value was 4% and the Z score was -0.83.
For `CC(NS(=O)(=O)N(C)C(C)C)C1CCCO1` (stereo unspecified), the “% Inhibition” value was -8% and the Z score was 1.17.
For `c1ccc(-c2nc(NC3CCCC3)c3oc(-c4ccccc4)nc3n2)cc1`, the “% Inhibition” value was -7% and the Z score was 0.89.
With `O=c1nc2n(nc1-c1ccc(F)cc1)C1(CCCC1)Nc1ccccc1-2` the “% Inhibition” value was -9% and the Z score was 0.98.
In the case of `COc1ccc(C(=O)N[C@H]2CCN(c3cc(-c4ccc(Cl)cc4)n[nH]3)C2)c(C)c1`, the “% Inhibition” value is reported as -20% and the Z score is reported as 2.
With `CO[C@H]1CCOC[C@@H]1NC1CCN(c2ncc3ccc(F)cc3n2)CC1` the “% Inhibition” value was 1% and the Z score was -0.16.
In the case of `CN1CCC(n2ncc3[nH]c(-c4ccc(C(F)(F)F)cc4)nc32)CC1`, the “% Inhibition” value is reported as 97% and the Z score is reported as -17.43.
With `COc1cc(C(=O)Nc2ccc3sc(NC(=O)c4cc(OC)c(OC)c(OC)c4)nc3n2)cc(OC)c1OC` the “% Inhibition” value was 101% and the Z score was -16.35.
For `Oc1cccc(CN[C@H]2CCCc3occc32)c1Cl`, the “% Inhibition” value was 78% and the Z score was -12.81.
`O=C(CNC(=O)c1ccc(C(F)(F)F)cc1)Nc1cnc2c(c1)COCC2` was tested, and the “% Inhibition” value was 34% and the Z score was -4.64.
In the case of `O=C(Nc1ccc(-n2cnnn2)cc1)c1coc(-c2ccccc2)n1`, the “% Inhibition” value is reported as -6% and the Z score is reported as 1.22.
In the case of `Cc1cccc([C@@H](NC(=O)CC2OCCCO2)C(F)(F)F)c1`, the “% Inhibition” value is reported as 3% and the Z score is reported as -0.38.
In the case of `CCCN(CCC)C[C@H](O)COc1c(Cl)cccc1Cl`, the “% Inhibition” value is reported as -6% and the Z score is reported as 0.67.
With `COc1ccccc1Nc1c2c(nc3ccc(NC(=O)c4ccc5c(c4)OCO5)cc13)CCCC2` the “% Inhibition” value was 2% and the Z score was -0.26.
`Cc1ccc(N2C(=O)C[C@]3(CC3(c3ccccc3)c3ccccc3)C2=O)cc1` was tested, and the “% Inhibition” value was 73% and the Z score was -0.64.
`Cc1ccc(CCN2CCC[C@@H]2C(=O)O)cc1` was tested, and the “% Inhibition” value was 3% and the Z score was -0.5.
`COC1(C)CC(N(C)C(=O)[C@@H]2Cc3cncn3C(=O)N2)C1(C)C` (stereo partly specified) was tested, and the “% Inhibition” value was -3% and the Z score was 0.52.
With `Cn1nccc1CNC(CO)CC(O)C(C)(C)C` (stereo unspecified) the “% Inhibition” value was -3% and the Z score was 0.38.
With `CNc1nc(N2C[C@H](C)[C@@](O)(C3CC3)C2)nc2c1CCC2` the “% Inhibition” value was 100% and the Z score was -0.11.
In the case of `CC(C)n1ncc2c1CC(NC(=O)CCC1CCCO1)CC2` (stereo unspecified), the “% Inhibition” value is reported as -3% and the Z score is reported as 0.62.
In the case of `COc1ccc2c(c1)OC13CCN(C)CC1C2C(C(=O)c1ccccc1OC)C(=O)N3` (stereo unspecified), the “% Inhibition” value is reported as 58% and the Z score is reported as -6.85.
`O=C(NCc1c(F)cccc1Cl)c1cnc(-c2cccnc2)nc1` was tested, and the “% Inhibition” value was -19% and the Z score was 1.75.
In the case of `Cc1ccc2c(C3=CCN(C(=O)c4cnc5[nH]c(=O)[nH]c(=O)c5c4)CC3)c[nH]c2c1`, the “% Inhibition” value is reported as 6% and the Z score is reported as -1.15.
In the case of `CCN(CC)C(=O)Nc1ccc(-c2c(C)nn(CC(N)=O)c2C)cc1`, the “% Inhibition” value is reported as 1% and the Z score is reported as -0.2.
`Cc1ccccc1N1C(=O)CN(C(=O)C2COc3ccccc3O2)CC1C` (stereo unspecified) was tested, and the “% Inhibition” value was -1% and the Z score was 0.18.
With `O=C(c1ccc2c(c1)OCO2)N1CCn2c1nc1ccccc12` the “% Inhibition” value was 72% and the Z score was -0.31.
With `CCc1cc(NC(=O)N[C@@H](C)c2nc(C(F)(F)F)no2)n(C)n1` the “% Inhibition” value was -7% and the Z score was 1.
With `CCc1noc(CCNC(=O)Nc2cc(C)nn2C2CCCCC2)n1` the “% Inhibition” value was -3% and the Z score was 0.5.
For `CCCN1CCN(C(=O)c2ccnc(N3CCN[C@H](c4ccccc4)C3)c2)CC1`, the “% Inhibition” value was -13% and the Z score was 1.36.
For `Cc1noc(C(F)(F)F)c1C(=O)NCC1(C2(O)CCC2)CC1`, the “% Inhibition” value was -10% and the Z score was 1.69.
In the case of `CN(C)c1ncc(CN[C@H]2[C@H](c3ccccc3)C2(C)C)cn1`, the “% Inhibition” value is reported as 10% and the Z score is reported as -1.13.
`CN1C(=O)c2ccccc2O[C@H]2CN(Cc3cc(-c4ccccc4)no3)C[C@H]21` was tested, and the “% Inhibition” value was 4% and the Z score was -0.65.
With `CC(C)n1c(=O)c(NCc2cccc(C(F)(F)F)c2)nc2ccncc21` the “% Inhibition” value was 24% and the Z score was -2.33.
`Cc1ccc(C(=O)C[n+]2cc(-c3ccc(-c4ccccc4)cc3)n(C)c2N)cc1` was tested, and the “% Inhibition” value was 42% and the Z score was -0.38.
In the case of `CCOc1ccc2c(n1)CCN(C(=O)c1ccsc1)C2`, the “% Inhibition” value is reported as 36% and the Z score is reported as 1.41.
`O=C(Nc1c(S(=O)(=O)c2ccccc2)c2nc3ccccc3nc2n1CCc1ccccc1)c1ccc(Cl)cc1` was tested, and the “% Inhibition” value was 101% and the Z score was -8.88.
With `COc1ccc(NCC(=O)Nc2cc(C(F)(F)F)cc(NC(=O)CNc3ccc(OC)cc3)c2Cl)cc1` the “% Inhibition” value was -10% and the Z score was 1.34.
For `CCS(=O)(=O)N1CCC(N2C(=O)[C@@H]3CC[C@@H](c4ccccc4)N3C2=O)CC1`, the “% Inhibition” value was 42% and the Z score was 0.94.
`COc1ccc(-c2nc3ccc(Cc4ccc5nc(-c6ccc(OC)cc6)c(-c6ccc(OC)cc6)nc5c4)cc3nc2-c2ccc(OC)cc2)cc1` was tested, and the “% Inhibition” value was 11% and the Z score was -2.21.
For `COc1ccc(-c2c(-c3cccc(OC)c3)[nH]c3c2c(=O)[nH]c(=O)n3C)cc1`, the “% Inhibition” value was 90% and the Z score was -8.97.
`O=C(CCN1C(=O)CCC1=O)Nc1cccc(S(=O)(=O)N2CCCCC2)c1` was tested, and the “% Inhibition” value was -4% and the Z score was 0.89.
`COc1ccc2c(c1)C(=O)N(Cc1ccccc1)C(=O)C2(C)C` was tested, and the “% Inhibition” value was -10% and the Z score was 1.06.
With `CN(C(=O)Cn1c(=O)n(C)c(=O)c2ccccc21)C1CCCCC1` the “% Inhibition” value was -1% and the Z score was 0.19.
In the case of `CO[C@@H](C)C(=O)N(Cc1ncc[nH]1)c1cncc(Br)c1`, the “% Inhibition” value is reported as 2% and the Z score is reported as -0.29.
With `CCN1C(=O)c2ccccc2N2C(=O)CC[C@@]12C(=O)Nc1cccc(OC)c1` the “% Inhibition” value was 92% and the Z score was -11.06.
For `CCc1cc(NC(=O)C2CN(C(=O)C3CCCCC3)C2)n(C)n1`, the “% Inhibition” value was -13% and the Z score was 2.45.
In the case of `CCc1cccc(C)c1NC(=O)Cn1cc(-c2ccccc2)c2ncn(CC)c(=O)c21`, the “% Inhibition” value is reported as 4% and the Z score is reported as -0.57.
In the case of `CCCCN(C1CCCCCC1)S(=O)(=O)N1CCC[C@@H]1COC`, the “% Inhibition” value is reported as 3% and the Z score is reported as -0.54.
With `C[C@]1(C(=O)Nc2cn[nH]c2)CCCN(C(=O)c2ccccc2)C1` the “% Inhibition” value was -8% and the Z score was 1.66.
In the case of `COc1ccc(C[C@@H]2C3=C(CCCC3)CCN2C(=O)c2cc(C)on2)cc1`, the “% Inhibition” value is reported as -5% and the Z score is reported as 0.97.
`O=S(=O)(CCCOc1ccccc1)NC[C@H]1CCCN1c1ccccc1` was tested, and the “% Inhibition” value was -13% and the Z score was 2.45.
